# Source: PubChem
# Shown is part of a subset that was picked to be rich in hits.
# RE007 growth inh = qHTS Assay for Inhibitors of the HIV-1 protein Vpr; S. pombe RE007 Vpr strain, BacTiter-Glo ATP luminescence, 24 h; Potency, µM (top dose mostly 92.2 µM), for the others: at the highest dose activity change, negative = less growth, actives largely listed as inhibitors; 0.21% of 360,000 active; active = well fitted falling curve with a large enough effect; inconclusive = small, poorly fitted or top-dose-only effect; inactive = no such curve, though single readings can be large or run the other way; note: potency is the fitted concentration of half-maximal effect; % is set by controls: 0 for no effect and ±100 for the full control effect; nearly all actives have a fitted effect of over 50% in size
#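 Fission yeast RE007 carrying one integrated HIV-1 vpr copy, seeded at OD 0.01 in PMG+AL medium with 23 nL pinned compound. Grown 24 h at 30 degrees; viability read by BacTiter-Glo luminescence after 5 min.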
# CHX counter = Cycloheximide Counterscreen for Small Molecule Inhibitors of Shiga Toxin. cell reporter, cycloheximide protein synthesis inhibition counterscreen. max response, %. 12% of 300,000 active. AID 2314, 2010; in the data active = max response mostly above about 13%, no sharp cut-off; inactive = mostly below about 14%; note: read at 38.3 µM for the half of the compounds with a filed dose; 0% is about no effect
# LmPK inhibitor = qHTS Assay for Inhibitors of Leishmania Mexicana Pyruvate Kinase (LmPK). Q27686. purified LmPK, Kinase-Glo ATP luminescence, 1 h. Potency, µM (titrated, usually from 57.5 µM), inactives show top-dose activity change, negative = inhibition, actives largely listed as inhibitors. 0.37% of 290,000 active. AID 1721, 2009; note: potency is the fitted concentration of half-maximal effect; % is set by controls: 0 for no effect and ±100 for the full control effect
#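 0.1 nM LmPK, 0.5 mM PEP, 0.1 mM ADP; 50 mM imidazole pH 7.2, 7 mM MgCl2, 50 mM KCl; 1 h RT. Kinase-Glo luminescence readout, normalized to no-enzyme (full inhibition) and uninhibited wells.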
# Giardia FBPA inh = qHTS Assay for Inhibitors of Fructose-1,6-bisphosphate Aldolase from Giardia Lamblia. purified Giardia FBPA. Potency, µM (highest dose often 59.6 µM), for inactives: at the highest dose activity, negative = inhibition, actives largely listed as inhibitors. 0.71% of 290,000 active. AID 2451, 2010; note: potency is the fitted concentration of half-maximal effect; % is set by controls: 0 for no effect and ±100 for the full control effect; nearly all actives have a fitted effect of over 55% in size
# Target sequence (A8B2U2 whole entry, looked up): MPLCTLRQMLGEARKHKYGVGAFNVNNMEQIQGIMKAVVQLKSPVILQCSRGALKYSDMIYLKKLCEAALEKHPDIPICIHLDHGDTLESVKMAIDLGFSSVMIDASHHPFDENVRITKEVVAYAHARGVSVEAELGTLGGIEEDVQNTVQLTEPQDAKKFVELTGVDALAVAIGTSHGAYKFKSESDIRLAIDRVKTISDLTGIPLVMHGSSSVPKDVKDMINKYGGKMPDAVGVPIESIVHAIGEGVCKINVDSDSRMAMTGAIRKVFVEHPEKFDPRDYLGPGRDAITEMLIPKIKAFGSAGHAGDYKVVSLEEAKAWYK
#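 40 nM FBPA preincubated 10 min at RT with compound (up to 57.5 uM final), then substrate plus GAPDH/TPI/NAD/arsenate coupling and diaphorase/resazurin added. Fluorescence read after 20 min at RT, 525/598 nm.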
# TbPYK inhibitor = qHTS of Trypanosoma Brucei Inhibitors. pyruvate kinase (Trypanosoma brucei), Q57TT1. TbPYK enzyme, Kinase-Glo Plus ATP luminescence, 45 min. Potency, µM (series often up to 76.8 µM), for the others: top-dose activity, negative = inhibition, actives largely listed as inhibitors. 0.12% of 410,000 active; note: potency is the fitted concentration of half-maximal effect; % is set by controls: 0 for no effect and ±100 for the full control effect; nearly all actives have a fitted effect of over 50% in size
#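 Activity of T. brucei pyruvate kinase was followed by Kinase-Glo Plus luminescence after the enzyme reacted 45 min at room temperature with 130 uM ADP (final) and substrate. Test compounds were added before ADP at multiple concentrations.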
# Shiga toxin inh = A qHTS for Small Molecule Inhibitors of Shiga Toxin; inhibition, % at 38.7 µM; Vero cells, Shiga toxin protein synthesis inhibition reporter; 9.2% of 290,000 active; in the data active = inhibition mostly above about 28%, no sharp cut-off; inactive = mostly below about 43%; note: 0% is about no effect
# Active calls of the source: *; ? = inconclusive; . = not tested or not shown. Unless noted, calls come from the whole dose curve; as a rule, active = well fitted curve in the direction sought with a large enough effect; inconclusive = small, poorly fitted or top-dose-only effect, or another doubt; inactive = no such curve, though single readings can be large; an effect the other way counts as inactive or inconclusive.
SMILES,RE007 growth inh,CHX counter,LmPK inhibitor,Giardia FBPA inh,TbPYK inhibitor,Shiga toxin inh
COc1cc2c(cc1NS(=O)(=O)N1CCCCC1)oc1ccccc12,23%,4,5%,-7%,-4%,-19
Cn1cc(Br)c(C(=O)Nc2ncc(Br)s2)n1,-7%,36*,-13%,0%,-5%,41
COc1ccc(C(=O)Nc2ccc(C3CC3(Cl)Cl)cc2)cc1 (configuration not stated),18%,21*,11%,-3%,-4%,32
CCOc1ccc(NC(=O)c2ccc(NCC(=O)N3CCCCCC3)cc2)cc1,1%,27*,-15%,-10%,-9%,38
Cc1ccc(-n2nc3ccc(NC(=O)C(C)C)cc3n2)cc1,25%,54*,0%,-5%,-5%,119*
Cc1ccc(C(=O)c2oc3ccccc3c2NC(=O)c2cc(-c3ccccc3)on2)cc1,.,.,.,.,1%,.
COC(=O)C(Cc1ccc(OC(=O)c2ccccc2Cl)cc1)N1Cc2ccccc2C1=O (configuration not stated),11%,22*,1%,-3%,-2%,38
Cc1nn(Cc2ccccc2)c(Cl)c1C(=O)NCCc1ccc(Cl)cc1,2%,14*,-1%,4%,0%,18
CCCOc1cccc(C(=O)N(Cc2cc(OC)c(OC)c(OC)c2)C2CCS(=O)(=O)C2)c1 (configuration not stated),.,.,.,.,2%,.
COc1ccc(Oc2nc3c(c(=O)n(C)c(=O)n3C)n2Cc2ccc(Cl)cc2Cl)cc1,.,.,.,.,-9%,.
Cc1ccc(Cn2c(N)nc3ccccc32)cc1,6%,1,-3%,-6%,-12%,-11
CC(C)[C@H](O)C1=CCCCC1=O,.,.,.,6%,.,.
CNc1nc(C)c(C(=O)OCc2ccccc2)s1,10%,29*,-1%,7%,-5%,93*
O=C(NCC(c1ccco1)S(=O)(=O)c1cccs1)c1c(F)cccc1F (configuration not stated),.,.,.,.,0%,.
O=C(O)c1ccc(Nc2nc3c(s2)CCCC3)cc1,-18%,-5,-24%,1%,-12%,-32
C/C(=N\O)c1sc(-c2ccccc2)nc1C,-11%,46*,?,-1%,-1%,98*
O=C(Nc1ccccn1)c1onc2c1CCCC2,10µM*,30*,11µM*,-4%,?,10
O=C(NCCc1ccc(Cl)cc1)c1cnc2sc(N3CCCC3)nn2c1=O,.,.,.,.,-13%,.
Cc1cccc(C(=O)Nc2ccc(S(=O)(=O)N3CCC(c4nc5ccccc5s4)CC3)cc2)c1,.,.,.,.,-5%,.
COc1ccc(OC)c(CNC(=O)C(C)n2c(C)c3cnn(-c4ccccc4)c(=O)c3c2C)c1 (configuration not stated),.,.,.,.,3%,.
O=C(COC(=O)c1sc2ccccc2c1Cl)NC1CCCCC1,-7%,20*,-4%,5%,1%,13
CC(=O)c1ccc(NC(=O)c2sc3nc(C)c(C)c(C)c3c2N)cc1,14%,54*,5%,14%,-19%,115*
Cc1nc(NC(=O)/C=C/c2ccco2)sc1C,11%,57*,1%,-5%,-12%,144*
COc1ccc2c(CNCc3cccs3)c(C(=O)O)n(Cc3ccccc3F)c2c1,.,.,.,.,-1%,.
COc1ccc(-c2ccc(NS(=O)(=O)c3ccccc3Cl)cc2)nn1,.,.,.,.,-4%,.
CNC(=O)NC(=S)NC(=O)c1ccccc1Cl,-1%,-3,0%,?,4%,14
c1ccc(-c2nc(-c3cccc4ccccc34)c(Nc3ccc4ccccc4c3)o2)cc1,.,.,.,0%,.,.
Cc1cc2ncn(C(=O)N3CCC(C)CC3)c2cc1C,-17%,28*,3%,-7%,-7%,67*
